According to PubChem BioAssay AID1159580 (chemical genetic matrix, 2015):
Out of some 5,500 compounds screened, about 2,000 (36%) were called active. Roughly 18% stayed inconclusive and do not appear here. No stated cut-off is given here; in the data, active means normalized growth mostly below about 0.91 (no sharp cut-off); inconclusive means no clear call, values can overlap the other calls; inactive means mostly above about 0.92. Some of the results follow.

Assay: chemical genetic growth profiling, strain panel (AID 1159580);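 further: tested at 20 µM; growth read once vehicle control cultures reached saturation at 30 °C; 1 = growth at the plate median or of vehicle wells; lower values mean less growth of the strain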
Conditions: S. cerevisiae deletion strains, growth OD

Measured: normalized growth

COc1ccc(-c2coc3cc(O)ccc3c2=O)c(OC)c1O
inactive: locus YAL013W, strain DEP1, hits give low values 0.991 | locus YAL021C, strain ccr4, hits give low values 0.979 | locus YAL026C, strain drs2, hits give low values 0.979 | locus YAL030W, strain snc1, hits give low values 0.947 | locus YBL061C, strain skt5, hits give low values 0.973 | locus YBR009C, strain hhf1, hits give low values 0.966 | locus YBR021W, strain FUR4, hits give low values 1.12 | locus YBR023C, strain chs3, hits give low values 0.98 | locus YBR171W, strain sec66, hits give low values 0.983 | locus YBR229C, strain ROT2, hits give low values 0.949 | locus YBR231C, strain swc5, hits give low values 0.989 | locus YBR279W, strain paf1, hits give low values 0.983 | locus YCL011C, strain gbp2, hits give low values 0.977 | locus YCL016C, strain dcc1, hits give low values 0.978 | locus YCL029C, strain bik1, hits give low values 0.972 | locus YCL061C, strain MRC1, hits give low values 0.991 | locus YCL069W, strain vba3, hits give low values 0.981 | locus YCR088W, strain abp1, hits give low values 0.983 | locus YDL005C, strain med2, hits give low values 0.977 | locus YDL035C, strain GPR1, hits give low values 1 | locus YDL040C, strain nat1, hits give low values 0.987 | locus YDL074C, strain BRE1, hits give low values 1.03 | locus YDL101C, strain DUN1, hits give low values 0.97 | locus YDL185W, strain tfp1, hits give low values 0.968 | locus YDL192W, strain arf1, hits give low values 0.984 | locus YDR001C, strain nth1, hits give low values 0.983 | locus YDR069C, strain doa4, hits give low values 0.947 | locus YDR101C, strain arx1, hits give low values 0.975 | locus YDR137W, strain rgp1, hits give low values 0.986 | locus YDR159W, strain sac3, hits give low values 0.953 | locus YDR162C, strain NBP2, hits give low values 0.966 | locus YDR195W, strain ref2 0.94 | locus YDR297W, strain sur2, hits give low values 0.979 | locus YDR318W, strain mcm21, hits give low values 0.99 | locus YDR334W, strain swr1, hits give low values 0.967 | locus YDR335W, strain msn5, hits give low values 0.991 | locus YDR388W, hits give low values 0.988 | locus YDR392W, strain spt3, hits give low values 0.945 | locus YDR502C, strain sam2, hits give low values 0.977 | locus YEL003W, strain gim4, hits give low values 0.976 | locus YEL037C, strain rad23, hits give low values 0.967 | locus YEL061C, strain CIN8 (second series), hits give low values 0.967 | locus YEL061C, strain CIN8, hits give low values 0.985 | locus YER015W, strain faa2, hits give low values 0.983 | locus YER016W, strain bim1, hits give low values 0.986 | locus YER110C, hits give low values 0.962 | locus YER111C, strain swi4, hits give low values 0.971 | locus YER155C, strain BEM2 (second series), hits give low values 0.985 | locus YER155C, strain BEM2, hits give low values 1 | locus YER167W, strain BCK2, hits give low values 0.983 | locus YFR010W, strain ubp6, hits give low values 0.968 | locus YGL078C, strain dbp3, hits give low values 0.986 | locus YGL086W, strain mad1, hits give low values 0.971 | locus YGL167C, strain pmr1, hits give low values 0.959 | locus YGL173C, strain kem1, hits give low values 0.974 | locus YGL227W, strain vid30, hits give low values 0.957 | locus YGL240W, strain doc1, hits give low values 0.977 | locus YGL248W, strain PDE1, hits give low values 0.982 | locus YGL253W, strain hxk2, hits give low values 0.989 | locus YGR135W, strain pre9, hits give low values 1.01 | locus YGR252W, strain gcn5, hits give low values 1.12 | locus YHR013C, strain ard1, hits give low values 0.933 | locus YHR027C, strain rpn1, hits give low values 0.989 | locus YHR030C, strain SLT2, hits give low values 0.99 | locus YHR079C, strain IRE1 (second series), hits give low values 0.974 | locus YHR094C, strain hxt1, hits give low values 0.988 | locus YHR129C, strain ARP1, hits give low values 0.993 | locus YHR142W, strain chs7, hits give low values 1 | locus YHR200W, strain rpn10, hits give low values 0.991 | locus YIL066C, strain RNR3, hits give low values 0.981 | locus YIL073C, strain SPO22, hits give low values 0.98 | locus YIL125W, strain kgd1, hits give low values 0.99 | locus YIR030C, strain dcg1, hits give low values 0.985 | locus YJL092W, strain hpr5, hits give low values 0.986 | locus YJL095W, strain BCK1 (second series), hits give low values 0.986 | locus YJL095W, strain BCK1, hits give low values 0.978 | locus YJL115W, strain asf1, hits give low values 0.996 | locus YJL129C, strain trk1, hits give low values 0.966 | locus YJL134W, strain LCB3, hits give low values 0.983 | locus YJL154C, strain vps35, hits give low values 0.977 | locus YJL164C, strain tpk1, hits give low values 0.969 | locus YJL166W, strain qcr8, hits give low values 0.98 | locus YJL168C, strain set2, hits give low values 0.993 | locus YJL187C, strain SWE1 (second series), hits give low values 0.963 | locus YJL187C, strain SWE1, hits give low values 0.979 | locus YJR043C, strain POL32, hits give low values 0.985 | locus YKL009W, strain mrt4, hits give low values 0.965 | locus YKL068W, hits give low values 0.975 | locus YKL085W, strain MDH1 (second series), hits give low values 0.976 | locus YKL085W, strain MDH1, hits give low values 0.976 | locus YKL160W, strain elf1, hits give low values 0.999 | locus YKR001C, strain vps1, hits give low values 1 | locus YKR026C, strain gcn3, hits give low values 0.961 | locus YKR091W, strain srl3, hits give low values 0.973 | locus YLL001W, strain dnm1, hits give low values 1 | locus YLL026W, hits give low values 0.991 | locus YLL041C, strain sdh2, hits give low values 0.994 | locus YLR027C, strain aat2, hits give low values 0.976 | locus YLR039C, strain RIC1, hits give low values 0.97 | locus YLR058C, strain SHM2, hits give low values 0.972 | locus YLR102C, strain apc9, hits give low values 0.991 | locus YLR221C, strain rsa3, hits give low values 0.966 | locus YLR258W, strain gsy2, hits give low values 0.983 | locus YLR262C, strain YPT6 (second series), hits give low values 0.977 | locus YLR262C, strain YPT6, hits give low values 0.907 | locus YLR268W, strain sec22, hits give low values 0.989 | locus YLR320W, strain mms22, hits give low values 0.979 | locus YLR330W, strain CHS5, hits give low values 0.99 | locus YLR342W, strain FKS1 (second series), hits give low values 0.987 | locus YLR342W, strain FKS1, hits give low values 0.967 | locus YLR357W, strain rsc2, hits give low values 0.947 | locus YLR370C, strain arc18, hits give low values 0.978 | locus YLR371W, strain rom2, hits give low values 0.983 | locus YLR384C, strain iki3, hits give low values 0.975 | locus YLR418C, strain cdc73, hits give low values 1.01 | locus YML016C, strain PPZ1, hits give low values 0.993 | locus YML032C, strain rad52, hits give low values 0.983 | locus YML120C, strain ndi1, hits give low values 0.971 | locus YML124C, strain tub3, hits give low values 0.991 | locus YMR058W, strain fet3, hits give low values 0.977 | locus YMR078C, strain ctf18, hits give low values 0.982 | locus YMR125W, strain sto1, hits give low values 0.96 | locus YMR129W, hits give low values 0.981 | locus YMR205C, strain PFK2, hits give low values 0.953 | locus YMR223W, strain ubp8, hits give low values 0.981 | locus YMR231W, strain pep5, hits give low values 0.982 | locus YMR307W, strain GAS1, hits give low values 1.16 | locus YNL067W, strain RPL9B, hits give low values 0.972 | locus YNL071W, strain lat1, hits give low values 0.984 | locus YNL153C, strain GIM3, hits give low values 0.954 | locus YNL209W, strain ssb2, hits give low values 0.982 | locus YNL233W, strain BNI4, hits give low values 1 | locus YNL248C, strain rpa49, hits give low values 1 | locus YNL250W, strain rad50, hits give low values 0.99 | locus YNL271C, strain bni1, hits give low values 0.987 | locus YNL298W, strain CLA4, hits give low values 0.992 | locus YNL307C, strain MCK1, hits give low values 0.995 | locus YNL322C, strain KRE1 (second series), hits give low values 0.953 | locus YNL322C, strain KRE1, hits give low values 0.99 | locus YNR049C, strain mso1, hits give low values 0.972 | locus YNR052C, strain pop2, hits give low values 0.991 | locus YOL012C, strain htz1 0.858 | locus YOL147C, strain pex11, hits give low values 0.988 | locus YOR001W, strain rrp6, hits give low values 1 | locus YOR061W, strain CKA2, hits give low values 0.966 | locus YOR069W, strain VPS5, hits give low values 0.997 | locus YOR070C, strain gyp1, hits give low values 0.985 | locus YOR080W, strain dia2, hits give low values 0.965 | locus YOR083W, strain WHI5, hits give low values 0.977 | locus YOR106W, strain vam3, hits give low values 0.992 | locus YOR136W, strain idh2, hits give low values 0.99 | locus YOR144C, strain elg1, hits give low values 0.988 | locus YOR184W, strain ser1, hits give low values 0.974 | locus YOR265W, strain rbl2, hits give low values 0.985 | locus YOR270C, strain vph1, hits give low values 0.977 | locus YOR290C, strain snf2, hits give low values 0.92 | locus YOR316C, strain cot1, hits give low values 0.984 | locus YPL051W, strain arl3, hits give low values 1 | locus YPL055C, strain LGE1, hits give low values 0.984 | locus YPL078C, strain atp4, hits give low values 0.982 | locus YPL106C, strain sse1, hits give low values 0.966 | locus YPL240C, strain hsp82, hits give low values 1 | locus YPR119W, strain clb2, hits give low values 0.973 | locus YPR141C, strain kar3, hits give low values 0.985 | locus YPR163C, strain tif3, hits give low values 0.997 | locus YPR167C, strain met16, hits give low values 0.997 | strain wtn01, hits give low values 0.981
